# Data taken from the supplement of paper PMC8728848.
# The full list was thinned out, with the strongest signals kept by preference.
# B1: Alpha-agglutinin (Saccharomyces cerevisiae) (protein)
# chain: MFTFLKIILWLFSLALASAININDITFSNLEITPLTANKQPDQGWTATFDFSIADASSIREGDEFTLSMPHVYRIKLLNSSQTATISLADGTEAFKCYVSQQAAYLYENTTFTCTAQNDLSSYNTIDGSITFSLNFSDGGSSYEYELENAKFFKSGPMLVKLGNQMSDVVNFDPAAFTENVFHSGRSTGYGSFESYHLGMYCPNGYFLGGTEKIDYDSSNNNVDLDCSSVQVYSSNDFNDWWFPQSYNDTNADVTCFGSNLWITLDEKLYDGEMLWVNALQSLPANVNTIDHALEFQYTCLDTIANTTYATQFSTTREFIVYQGR
# How the values were obtained:
# Assay in all cases: glycan array binding signal (z-score within array); higher = stronger binding
# Details in all cases: glycan notation: IUPAC condensed, linker removed
# [1] = molecular target: Fuc(a1-2)Gal(b1-3)GalNAc(b1-3)Gal(b1-4)Glc
# Procedure, shortened: (§1)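 Glycan array binding is given as a within-array Z-score, which can be read as non-binding when negative. The arrays, 3228 of them, came from the Consortium for Functional Glycomics database and were retained only where the protein sequence was available. Z-scores were averaged across arrays of the same protein sequence at different concentrations or buffers and across linkers.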
# [2] = molecular target: Fuc(a1-2)[Gal(a1-3)]Gal(b1-4)[Fuc(a1-3)]GlcNAc
# Procedure, shortened: as §1
# [3] = molecular target: Fuc(a1-2)[GalNAc(a1-3)]Gal(b1-4)Glc
# Procedure, shortened: as §1
# Fuc(a1-4)GlcNAc = molecular target: Fuc(a1-4)GlcNAc
# Procedure, shortened: as §1
# Gal(a1-3)Gal(b1-4)GlcNAc = molecular target: Gal(a1-3)Gal(b1-4)GlcNAc
# Procedure, shortened: as §1
# [4] = molecular target: Gal(b1-3)GalNAc(b1-3)Gal(b1-4)Glc
# Procedure, shortened: as §1
# [5] = molecular target: Gal(b1-4)GalNAc(a1-3)[Fuc(a1-2)]Gal(b1-4)GlcNAc
# Procedure, shortened: as §1
# [6] = molecular target: Gal(b1-4)GlcNAc(b1-3)Gal(b1-4)Glc
# Procedure, shortened: as §1
# Gal6S(b1-4)Glc6S = molecular target: Gal6S(b1-4)Glc6S
# Procedure, shortened: as §1
# GalNAc(a1-3)Gal = molecular target: GalNAc(a1-3)Gal
# Procedure, shortened: as §1
# [7] = molecular target: GlcNAc(b1-3)[GlcNAc(b1-4)][GlcNAc(b1-6)]GlcNAc
# Procedure, shortened: as §1
# [8] = molecular target: GlcNAc(b1-4)[GlcNAc(b1-6)]GalNAc
# Procedure, shortened: as §1
# [9] = molecular target: Man(a1-2)Man(a1-3)[Man(a1-3)[Man(a1-6)]Man(a1-6)]Man(b1-4)GlcNAc(b1-4)GlcNAc
# Procedure, shortened: as §1
# [10] = molecular target: Neu5Ac(a2-3)Gal(b1-4)[Fuc(a1-3)]GlcNAc
# Procedure, shortened: as §1
binder,measurement,setting,value
B1,glycan array binding signal (z-score),[1],6.41
same,glycan array binding signal (z-score),[2],-0.112
same,glycan array binding signal (z-score),[3],0.558
same,glycan array binding signal (z-score),Fuc(a1-4)GlcNAc,-0.216
same,glycan array binding signal (z-score),Gal(a1-3)Gal(b1-4)GlcNAc,-0.248
same,glycan array binding signal (z-score),[4],8.68
same,glycan array binding signal (z-score),[5],0.014
same,glycan array binding signal (z-score),[6],3.24
same,glycan array binding signal (z-score),Gal6S(b1-4)Glc6S,0.122
same,glycan array binding signal (z-score),GalNAc(a1-3)Gal,-0.162
same,glycan array binding signal (z-score),[7],0.203
same,glycan array binding signal (z-score),[8],5.52
same,glycan array binding signal (z-score),[9],-0.251
same,glycan array binding signal (z-score),[10],-0.258
